Screening results (PubChem)
Compounds with a hit are over-represented: about 1.6% of the library has one in this group of screens.
NALP1 yeast inh – NALP1 inhibition; actives 0.61% (n = 280,000); S. cerevisiae NALP1/ASC/caspase-1 growth, X-gal OD620, 72 h; inhibition, % at 10 µM; in the data active = inhibition mostly above about 24%, no sharp cut-off; inactive = mostly below about 32%
PolyA inhibitor – yeast polyadenylation inhibition | S. cerevisiae SKY197-pL101 polyadenylation reporter, beta-gal luminescence; efflux-impaired pdr1/pdr3 knockout yeast; score 100 = 6 SD above DMSO | activity score, % at 12 µM | actives 0.02% (n = 300,000) | AID 1875;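 active = lowest replicate activity score at least 50, where 100 means six control SD above control mean; inconclusive = lowest score under 50 but half or more replicates reach 50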;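 note: yeast exposed to compound for 9 h at 30 °C; higher score means more reporter readthrough which indicates perturbed polyadenylation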
HTR5A inv ctr – inverse agonist of human HTR5A in OPRM1-OPRD1 counter-screen | P47898 | HTR5A cell line, luminescence, inverse agonism | inhibition, % at 9.3 µM | actives 0.083% (n = 340,000) | AID 504634; in the data active = inhibition mostly above about 23%, no sharp cut-off; inactive = mostly below about 18%;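 note: 0% = cells with DMSO and 100% = no-cell wells with DMSO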
HTR5A ag – counter-screen for OPRM1-OPRD1 agonists: human HTR5A agonism; actives 0.61% (n = 340,000); HTR5A agonist assay, luminescence, cell-based; activation, % at 9.3 µM; in the data active = activation mostly above about 9.5%, no sharp cut-off; inactive = mostly below about 7.6%;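 note: 0% = cells with vehicle only and 100% = reference agonist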
MOR-DOR ag-1 – OPRM1-OPRD1 heterodimerization agonism; P35372+P41143; cells, luminescence; activation, % at 9.3 µM; actives 0.3% (n = 340,000); AID 504326;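 note: 0% = vehicle-treated cells and 100% = reference agonist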
OPRM1-OPRD1 inv – inverse agonist of human OPRM1-OPRD1 heterodimerization; actives 0.21% (n = 340,000); P35372+P41143; inhibition, % at 9.3 µM; cell-based MOR-DOR heterodimer luminescence, inverse agonism; in the data active = inhibition above about 22%, passing the limit was not always enough;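 note: 0% = cells with DMSO and 100% = wells without cells with DMSO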
MOR-DOR ag-2 – promotes OPRM1-OPRD1 heterodimerization in HTR5A counter-screen | shares compounds with HTR5A ag | activation, % at 9.3 µM | U2OS counter-screen cells, complementation luminescence, 3 h | AID 504913 | actives 13% (n = 800)
HTR5A ag conf – HTR5A (human) agonism, confirmation; shares compounds with HTR5A ag; HTR5A agonist cell assay, luminescence; activation, % at 9.3 µM; actives 17% (n = 800); AID 504915; in the data active = activation above about 17%;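 note: 0% = cells with vehicle only and 100% = full reference agonist response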
Starred values were filed as active, the others as inactive; ? = inconclusive; . = no result given. Cut-off read from the data, not from the text of the source, unless noted: active = activation above about 18%; inactive = the rest.

SMILES	NALP1 yeast inh	PolyA inhibitor	HTR5A inv ctr	HTR5A ag	MOR-DOR ag-1	OPRM1-OPRD1 inv	MOR-DOR ag-2	HTR5A ag conf
Cc1ccc(-n2cc(CNC(C)Cn3cncn3)c(-c3ccc(F)cc3)n2)cc1 (stereo unspecified)	15	4	3	-1	-1	6	.	.
Cc1cccc(NC(=O)N2CCC(NC(=O)C3CCCCC3)CC2)c1	18	1	-47	17*	-2	9	0	1
CCN(C[C@H]1N[C@@](CC)(C(=O)OC)[C@H]2C(=O)N(Cc3ccccc3)C(=O)[C@@H]12)C(=O)C1CCCCC1	.	.	-7	2	-4	17	.	.
Cc1ccc(S(=O)(=O)NCC(c2cccnc2)N2CCc3ccccc32)cc1 (stereo unspecified)	28	3	25	0	1	-4	.	.
CCOc1ccccc1C(=O)N[C@H](C(=O)OCC(=O)Nc1nnc(-c2ccccc2)o1)C(C)C	.	.	-1	0	-2	9	.	.
COc1ccc(CSCC(=O)N/N=C/c2ccccc2OCc2ccccc2)cc1	17	7	-58	22*	1	-5	1	1
Cc1ccc(N(C(=O)Cc2cccs2)C(C(=O)NC2CCCCC2)c2ccccn2)cc1C (stereo unspecified)	27	-11	3	15*	4	-19	30*	19*
CC(C(=O)Nc1ccccc1-c1ccccc1)N(C)Cc1nc2ccccc2c(=O)[nH]1 (stereo unspecified)	-13	-6	-18	-1	-3	13	.	.
O=C(CSC1=NCCN1)Nc1cccc(C(F)(F)F)c1	0	-3	-57	23*	-2	8	24*	5
Cn1c(=O)cc(SCC(=O)N2CCN(Cc3ccc4c(c3)OCO4)CC2)c2ccccc21	9	-2	3	18*	-3	17	2	-2
CC(C)C[C@H]1C(=O)N2CCC[C@H]2[C@]2(O)O[C@](NC(=O)C3C=C4c5cccc6[nH]c(Br)c(c56)C[C@H]4N(C)C3)(C(C)C)C(=O)N12 (stereo partly specified)	.	7	-30	8	4	-24	.	.
CCc1cc(=O)oc2cc(OC(C)C(=O)NCC3CCC(C(=O)O)CC3)c(Cl)cc12 (stereo unspecified)	10	-5	-2	-1	-2	12	.	.
O=C(NCCCNC(=O)c1ccccn1)c1ccc(Cl)cc1	2	-2	-52	18*	0	-2	0	4
COc1ccc(CC(=O)Nc2ccc(-c3noc(-c4ccccc4OC)n3)cc2)cc1	-7	-6	-58	23*	3	-18	221*	-6
O=[N+]([O-])c1ccc(N2CCN(c3ccc(Cl)nn3)CC2)cc1NC1CC1	.	7	0	-1	-3	19	.	.
CC(OC(=O)c1ccc(Cl)nc1)C(=O)Nc1ccc2c(c1)OCO2 (stereo unspecified)	.	.	-53	19*	-3	12	1	2
Cc1cccc(NC(=O)CCN2CCC(C)CC2)c1	9	4	-4	1	-3	14	.	.
Cc1nnc(NC(=O)C2CSC3(C)CCC(=O)N23)s1 (stereo unspecified)	.	-6	-23	9	-1	6	.	.
O=C(COc1ccc(-c2ccccc2)cc1)N/N=C/c1cc(O)ccc1Br	28	13	-21	22*	4	-26	255*	-2
CC1CCCC(NC(=O)CCNC(=O)c2ccccc2Cl)C1C (stereo unspecified)	.	11	0	0	0	-3	.	.
O=C(NCCc1nnc2ccc(NCc3cccnc3)nn12)c1ccccc1F	-11	-1	0	0	-1	7	.	.
CCOC(=O)N1CCN(Cc2cn[nH]c2-c2cc3ccccc3o2)CC1	-8	-17	-43	1	1	-5	.	.
COc1ccc([N+](=O)[O-])c(OC)c1C(=O)NC(=O)Nc1c(F)cc(F)cc1F	2	-5	-2	1	0	-1	.	.
Oc1c(Br)cc(Br)cc1CNc1cccc2cccnc12	8	2	-1	16*	7	-35	13	-3
COc1ccc(NS(=O)(=O)c2cccc(C(=O)N3CCN(Cc4cc(OC)ccc4OC)CC3)c2)cc1	6	-14	-16	15*	0	-2	135*	-5
SMILES	NALP1 yeast inh	PolyA inhibitor	HTR5A inv ctr	HTR5A ag	MOR-DOR ag-1	OPRM1-OPRD1 inv	MOR-DOR ag-2	HTR5A ag conf
CN(C)Cc1nc2ccccc2c(=O)n1Cc1nc(-c2cc3ccccc3o2)cs1	2	-6	-49	17*	8	-41	6	5
COc1ccc(CC(=O)Nc2cccc(-c3nnc(-c4ccccc4)o3)c2)cc1OC	27	-10	-43	16*	10	-58	-2	-4
Cc1ccc(-c2noc(CN3CCN(c4ccccc4F)CC3)n2)cc1	20	-18	-55	20*	2	-9	-4	-4
CN1CCN(C(=S)Nc2cc(S(=O)(=O)N3CCOCC3)ccc2Cl)CC1	15	5	7	-2	-2	10	.	.
N/C(=N\OC(=O)Cc1ccccc1)c1ccccc1Cl	-2	-20	-12	4	6	-41	.	.
O=CNC1c2ccccc2CCc2ccccc21	.	.	-7	2	-3	14	.	.
CC1=NNC(=O)/C1=C\c1cn(-c2ccccc2)nc1-c1cccs1	65*	-43	-45	17*	4	-28	3	2
O=C(O)c1ccc2c(c1)N(Cc1ccccc1F)C(=O)c1ccccc1S2=O (stereo unspecified)	31	-12	-45	16*	-2	9	0	-2
CCCCCCCCCS(=O)(=O)Nc1cc(C)ccn1	21	6	-13	5	-2	10	.	.
CCOc1ccc(OCCN2C(=O)c3ccccc3C2=O)cc1	-4	7	-10	-3	0	2	.	.
O=C(O)C1C2C=CC(C2)C1C(=O)NCc1ccc2c(c1)OCO2 (stereo unspecified)	9	0	20	-1	-1	8	.	.
CCCN1CCN(CCCNC(=O)C2CCCN(c3nc4ccc(OCC)cc4s3)C2)CC1 (stereo unspecified)	11	3	3	-1	-4	17	.	.
CCc1noc(C)c1C(=O)N1CC(C)SC1=Nc1ccc(Cl)cc1 (stereo unspecified)	.	.	-11	4	1	-3	.	.
O=c1[nH]cnc2c1ccn2C1OC(CO)C(O)C1O (stereo unspecified)	.	.	18	1	-3	15	.	.
CCn1c(C)nc2cc(C(=O)n3cc(C(=O)c4cc(F)ccc4O)cn3)ccc21	0	.	.	.	.	.	.	.
CC(=O)N1CCc2c(sc(NC(=O)C3CC3)c2-c2nc3ccccc3s2)C1	.	16	-47	16*	-2	11	2	1
CC(=O)c1ccc(N(CC(=O)NCC2CCCO2)C(=O)CCC(=O)Nc2cc(C)on2)cc1 (stereo unspecified)	28	28	-26	14*	2	-11	3	0
O=C1c2cccc3c(O)ccc(c23)C(=O)N1Cc1ccccc1	-8	11	-6	17*	9	-39	20*	1
